The campaign covered roughly 75,000 compounds. About 5,700 (7.6%) were called active. Entries that show only a call come without a potency. Another 7% or so got no clear call; they are omitted. Calls come from the whole dose curve; as a rule, active = well fitted inhibition curve with a large enough effect; inconclusive = small, poorly fitted or top-dose-only effect; inactive = no such curve, though single readings can be large or run the other way. This excerpt belongs to a sample that is enriched for actives.
Target: 3-hydroxyacyl-CoA dehydrogenase type-2 (Homo sapiens) (UniProt Q99714)
Assay: qHTS Assay for Inhibitors of HSD17B4, hydroxysteroid (17-beta) dehydrogenase 4;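 note: the protocol describes HADH2 (HSD17B10) and not the HSD17B4 of the title; nearly all actives have a fitted effect of over 70% in size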
Details: recombinant HSD17B10, NADH fluorescence kinetic; series mostly up to 57.1 µM
Text: Assay Overview: NIH Molecular Libraries Screening Centers Network [MLSCN] NIH Chemical Genomics Center [NCGC] Structural Genomics Consortium [SGC] Grant number: None HADH2: Hydroxyacyl-Coenzyme A dehydrogenase, type II, was supplied by researchers at the Structural Genomics Consortium, Oxford University lab (PI Udo Oppermann). The mitochondrial enzyme 17-hydroxysteroid dehydrogenase type 10 (HSD17-10) previously classified as type II hydroxyacyl-CoA dehydrogenase (HADH2) catalyzes the NAD+ dependent oxidation of a variety of substrates including acyl-CoAs, androgens and neurosteroids as well as bile acids(Shafqat N, Marschall HU, Filling C, et al. Biochemical Journal. 2003;376(Pt 1):49-60). […] The enzyme was produced by E.coli fermentation as His-tagged recombinant for the purpose of X-ray structure determination, and had been mass-spectrometry characterized. Inhibition of HADH2 activity was screened by utilizing beta-hydroxybutyryl coenzyme A as an electron donor and NAD+ as an electron acceptor/cofactor. An increase in the fluorescence intensity due to conversion of NAD+ to NADH was used to measure the enzyme activity.
Assay Protocol: Buffer: 100 mM Tris-HCl pH 9.0, containing 0.01 % Tween-20. Reagents/Controls: Buffer in columns 3 and 4 as negative control (no enzyme). Substrate/cofactor solution: 1 mM NAD+ and 90 uM beta-hydroxybutyryl coenzyme A (Sigma-Aldrich, St. Louis, MO) final concentrations dispensed throughout the plate. Enzyme: 20 nM HADH2 final concentration in columns 1, 2, 5-48. Column 1 is neutral (100% activity). Column 2 contained titration of apomorphine (Sigma-Aldrich, A 4393, PubChem CID 2215, top concentration 500 uM, then 1:2 dilution in duplicate) Assay Steps: Three uL of enzyme were dispensed to 1536-well Greiner black solid bottom plates. Compounds and controls (23 nL) were transferred via Kalypsys PinTool. The plates were incubated for 15 min at room temperature, and then 1 uL of substrate/cofactor solution was added to start the reaction. The plates were immediately transferred to and read every 30 seconds for 4 min on ViewLux High-throughput CCD imager (Perkin-Elmer) using 360 nm excitation and 450 nm emission fluorescence protocol. The fluorescence intensity difference between the last and the first time points was used to compute reaction progress.
Potency is the fitted concentration of half-maximal effect.

Row | SMILES | Potency | activity change, negative = inhibition
1 | CCOC(=O)c1c(N)n(Cc2ccccc2)c2nc3ccccc3nc12 | 15.8 µM (active) | 
2 | c1ccc(CCCCN2CCC(c3ccccc3)CC2)cc1 | inactive | 
3 | COC1CC(OC2CC[C@@]3(C=O)C4CC[C@]5(C)C(C6=CC(=O)OC6)CC[C@@]5(O)C4CC[C@]3(O)C2)OC(C)C1O (some centres undefined) | inactive | 
4 | O=C(c1cc2nc(-c3ccccc3)cc(-c3ccccc3)n2n1)N1CCC2(CC1)OCCO2 | 31.6 µM (active) | 
5 | Clc1ccccc1 | inactive | 
6 | C[C@H]1CC[C@@]2(NC1)O[C@@H]1C[C@H]3[C@@H]4CC=C5C[C@@H](O)CC[C@]5(C)[C@@H]4CC[C@]3(C)[C@@H]1[C@@H]2C | inactive | 
7 | CC(C)CC(C)Nc1ccc(Nc2ccccc2)cc1 (centres undefined) | inactive | 
8 | CC(C)(Cc1c[nH]c2ccc(Cl)cc12)NCCOc1ccccc1OCC1CC1 | inactive | 
9 | CCN1C[C@@]2(COC)CC[C@H](OC)[C@]34[C@@H]1[C@]1(OCO[C@@]15C[C@@H](OC)C1C[C@H]3[C@H]5[C@@H]1OC)[C@H](O)[C@@H]24 | inactive | 
10 | NCC[Se][Se]CCN | 0.794 µM (active) | 
11 | CC(=O)c1c(O)c(C)c(O)c(Cc2c(O)c3c(c(C(=O)/C=C\c4ccccc4)c2O)OC(C)(C)C=C3)c1O | 31.6 µM (active) | 
12 | CC(=O)OC1C2CCC3C1(CC(O)[C@@]1(O)[C@@H](CC(O)C1(C)C)[C@]3(C)O)C[C@@]2(C)O (some centres undefined) | inactive | 
13 | COc1cc(C[C@H](C)N)c(OC)cc1I | inactive | 
14 | CC1=CC(=O)C2=C(C)C[C@H](O)[C@H]3[C@H](C)C(=O)O[C@@H]3C12 (some centres undefined) | inactive | 
15 | CCOC(=O)c1c(-c2ccccc2)oc2ccc(OC(=O)N(C)C)cc12 | 31.6 µM (active) | 
16 | N#CCCCl | inactive | 
17 | ClC(Cl)=C(Cl)C(Cl)=C(Cl)Cl | inactive | 
18 | C[C@@]12CCC3C(CC[C@@H]4CC(O)CC[C@@]34C)C1CCC2O (some centres undefined) | inactive | 
19 | CCNC[C@H](O)c1cccc(O)c1 | inactive | 
20 | CN1[C@@H]2CC[C@H]1CC(NC(=O)c1nn(C)c3ccccc13)C2 (some centres undefined) | 20 µM (active) | 
21 | Cc1ccc(S(=O)(=O)O[C@H]2CN3CCC2CC3)cc1 |  | 7.71% [at 11.4 µM] (inactive)
22 | CCC(C)C(=O)O[C@@H]1C[C@@]2(C)C(c3ccoc3)OC(=O)CC23OC2(C)O[C@@]14[C@@]1(C)C(CC(=O)OC)C5(C)CC1(O)C(O)(C5OC(=O)C1(C)OC1C)C(OC(C)=O)[C@@]34O2 (some centres undefined) | inactive | 
23 | Cc1cccc(-n2c(C)nc3cc(C(=O)N4CCC5(CC4)OCCO5)ccc32)c1 | inactive | 
24 | O=C1C2(Cl)C3(Cl)C4(Cl)C(Cl)(Cl)C5(Cl)C3(Cl)C1(Cl)C5(Cl)C24Cl (centres undefined) | inactive | 
25 | C=CCSSCC=C | inactive | 
26 | O=C(NCC(c1cccnc1)N1CCN(c2ccccc2)CC1)Oc1ccccc1 (centres undefined) | inactive | 
27 | CS(=N)(=O)CC[C@H](N)P(=O)(O)O (some centres undefined) |  | -1.1% [at 11.4 µM] (inactive)

Row | SMILES | Potency | activity change, negative = inhibition
28 | CCCCN1C2CCC1CC(OC(c1ccc(F)cc1)c1ccc(F)cc1)C2 (centres undefined) | inactive | 
29 | CC[C@@](O)(C(=O)O)c1cc2n(c(=O)c1CO)Cc1cc3ccccc3nc1-2 | 3.16 µM (active) | 
30 | N[C@H](Cc1o[nH]c(=O)c1Cl)C(=O)O | inactive | 
31 | CCCCC#N | inactive | 
32 | CCN(CC)CCOC(=O)c1cc2cc(COC)ccc2o1 | 25.1 µM (active) | 
33 | COc1cc2c(cc1OC)[C@@H]1C(=O)c3ccc(O)c(CC=C(C)C)c3OC1CO2 (some centres undefined) | inactive | 
34 | C[C@H](CCC(=O)O)[C@H]1CC[C@@H]2[C@H]3CC[C@H]4C[C@H](O)CC[C@@]4(C)[C@@H]3CC[C@@]21C |  | -3.04% [at 11.4 µM] (inactive)
35 | Fc1ccc(C(OCCN2CCN(C/C=C\c3ccccc3)CC2)c2ccc(F)cc2)cc1 | inactive | 
36 | CC(C)(C)C(O)(CCc1ccc(Cl)cc1)Cn1cncn1 (centres undefined) | inactive | 
37 | CC(C)(c1ccc(OC[C@@H]2CO2)cc1)c1ccc(OC[C@H]2CO2)cc1 | inactive | 
38 | CN(C)C1C(=O)C(C(N)=O)=C(O)[C@@]2(O)C(=O)C3=C(O)c4c(O)cccc4[C@@](C)(O)C3C[C@@H]12 (some centres undefined) | inactive | 
39 | CNC(C)[C@@H](O)c1ccccc1 (some centres undefined) | inactive | 
40 | COc1ccc(C2Oc3c(I)c(OC)cc(OC)c3CC2O)cc1OC (centres undefined) | inactive | 
41 | c1ccc(N2CC[C@@]3(CCCNC3)C2)nc1 | 31.6 µM (active) | 
42 | c1csc(CN2CCCC3(CCNCC3)C2)n1 | inactive | 
43 | c1ccc(CN2CC[C@@]3(CCCNC3)C2)cc1 | inactive | 
44 | NC(=O)c1ccc(OC[C@H](O)CN2CC=C(c3ccc(F)cc3)CC2)cc1 | inactive | 
45 | N[C@H](C(=O)O)c1cc(=O)[nH]o1 | inactive | 
46 | O=C(c1cc(-c2ccncc2)nc2ccccc12)N1CCC2(CC1)OCCO2 | inactive | 
47 | CN1C2CC3CC1C(O3)C2O (centres undefined) | inactive | 
48 | Cc1cccc2c3c(ccc12)C1=C(C(=O)C3=O)C(C)CO1 (centres undefined) | 20 µM (active) | 
49 | CC(C)(C)[C@]1(O)C[C@@H]2OC(=O)C[C@@]23C(=O)O[C@@H]2OC(=O)[C@H](O)[C@]213 | inactive | 
50 | C[C@@]12CC[C@H](O)C[C@@H]1CC[C@@H]1[C@@H]2CC[C@@]2(C)[C@@H](C3=CC(=O)OC3)[C@H](O)C[C@]12O |  | 5.61% [at 11.4 µM] (inactive)
51 | Cc1cccc([C@H](C)c2cnc[nH]2)c1C | inactive | 
52 | CCN1C[C@]2(COC)C(O)C[C@H](OC)[C@@]34C5C[C@]6(O)C(OC)C(O)[C@](OC(C)=O)(C5C6OC(=O)c5ccccc5)C(C(OC)C23)C14 (some centres undefined) | inactive | 
53 | CC[C@@H]1CN2CC[C@@H]1C[C@H]2[C@H](O)c1ccnc2ccc(OC)cc12 | 25.1 µM (active) | 
54 | N#Cc1c(Cl)c(Cl)c(Cl)c(C#N)c1Cl | inactive | 
